# Assay results from PubChem BioAssay (NCI).
# Compounds without any hit were thinned out: in the full panel of roughly 79,000, 15% have a hit. Unmarked numbers belong to inactive results. Activity calls are given as the source filed them. Cut-off read from the data, not from the text of the source: active = growth inhibition above about 70%; inactive = the rest.
# Assays:
# [1] = NCI Yeast Anticancer Drug Screen. Data for the rad52 strain (AID 147);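 note: 0% = growth of vehicle-treated control cultures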; details: S. cerevisiae rad52 mutant growth inhibition, hits give high values
# How it was run: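 The repair-mutant yeast strain was incubated with compounds, then growth was read and inhibition derived relative to vehicle.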
# [2] = NCI Yeast Anticancer Drug Screen. Data for the wt1 strain (AID 149);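 note: 0% = growth of vehicle-treated wt1 cultures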; details: S. cerevisiae wt1 strain (SPY 50644) growth inhibition, hits give high values
# How it was run: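 Compounds are added to wt1 yeast cultures. Growth is then measured. Inhibition is expressed relative to vehicle-treated controls.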
# [3] = NCI Yeast Anticancer Drug Screen. Data for the rad50EPP+ strain (AID 151);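 note: 0% = growth of vehicle-treated control cultures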; details: S. cerevisiae rad50 mutant strain, hits give high values
# How it was run: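 Vehicle-normalised growth inhibition; rad50EPP+ yeast strain, altered in DNA damage repair, compound-treated.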
# [4] = NCI Yeast Anticancer Drug Screen. Data for the mgt1 strain (AID 153); details: S. cerevisiae mgt1 mutant growth inhibition, hits give high values
# How it was run: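 Vehicle-normalized growth inhibition is determined in mgt1 yeast, a strain selected for a defined alteration in DNA repair or cell cycle control.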
# [5] = NCI Yeast Anticancer Drug Screen. Data for the rad50 strain (AID 155);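 note: 0% = growth of vehicle-only cultures of the same strain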; details: S. cerevisiae rad50 strain growth inhibition, hits give high values
# How it was run: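 Inhibition values express reduced yeast growth in compound-treated cultures relative to vehicle-treated controls.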
# [6] = NCI Yeast Anticancer Drug Screen. Data for the mec2-1 strain (AID 157); details: S. cerevisiae mec2-1 strain, hits give high values
# How it was run: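 Mutant yeast (mec2-1) grown with compound; growth inhibition relative to vehicle control reported.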
# [7] = NCI Yeast Anticancer Drug Screen. Data for the sgs1 mgt1 strain (AID 161);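 note: 0% = growth of cultures given vehicle only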; details: S. cerevisiae sgs1 mgt1 strain, hits give high values
# How it was run: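 Yeast cells carrying a defined DNA-repair defect were exposed to test compounds. Growth inhibition was measured relative to vehicle-treated controls.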
# [8] = NCI Yeast Anticancer Drug Screen. Data for the CLN2oe strain (AID 163);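 note: 0% = growth of vehicle-only control cultures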; details: S. cerevisiae CLN2oe strain, hits give high values
# How it was run: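 Compounds are applied to yeast harbouring a defined cell-cycle control change; reduced growth compared with vehicle-treated controls gives the value.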
# [9] = NCI Yeast Anticancer Drug Screen. Data for the cln2 rad14 strain (AID 165);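 note: 0% = growth equal to vehicle treated cultures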; details: S. cerevisiae cln2 rad14 strain, hits give high values
# How it was run: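 Readout is yeast growth inhibition versus vehicle-treated controls, using a strain with cln2 and rad14 alterations exposed to compound.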
# [10] = NCI Yeast Anticancer Drug Screen. Data for the bub3 strain (AID 167); details: S. cerevisiae bub3 mutant strain, hits give high values
# How it was run: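 Steps: expose the mutant yeast strain to compound; grow alongside vehicle-treated cultures; measure growth; express inhibition against the vehicle cultures.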
# [11] = NCI Yeast Anticancer Drug Screen. Data for the wt2 strain (AID 169);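 note: 0% = growth of vehicle-treated yeast cultures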; details: S. cerevisiae wt2 strain growth inhibition, hits give high values
# How it was run: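 Against vehicle-treated controls, the growth of yeast exposed to each compound was compared, and the inhibition was recorded.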
# [12] = NCI Yeast Anticancer Drug Screen. Data for the mlh1 strain (AID 171);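 note: 0% = growth of vehicle-treated control cultures of the same strain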; details: S. cerevisiae mlh1 strain growth inhibition, hits give high values
# How it was run: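 Measured: yeast growth. Reference: vehicle-treated controls. Organism: strain with a defined alteration affecting DNA damage repair or cell cycle control, treated with compound.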
# [13] = NCI Yeast Anticancer Drug Screen. Data for the sgs1 strain (AID 173);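 note: 0% = growth of vehicle-only control cultures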; details: S. cerevisiae sgs1 mutant, hits give high values
# How it was run: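 Each compound was added to cultures of the altered yeast strain. Growth was recorded, and inhibition was derived by comparison with vehicle controls.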
# [14] = NCI Yeast Anticancer Drug Screen. Data for the mlh1 rad18 strain (AID 175); details: S. cerevisiae mlh1 rad18 strain growth inhibition, hits give high values
# How it was run: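 Genetically defined yeast (DNA repair-deficient) exposed to compounds; growth inhibition determined relative to vehicle.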
# [15] = NCI Yeast Anticancer Drug Screen. Data for the rad18 strain (AID 177); details: S. cerevisiae rad18 mutant growth inhibition, hits give high values
# How it was run: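 Vehicle-treated cultures served as the baseline for scoring compound-induced growth inhibition in DNA-repair-mutant yeast.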
# [16] = NCI Yeast Anticancer Drug Screen. Data for the rad14 strain (AID 159);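 note: 0% = growth of vehicle-treated control cultures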; details: S. cerevisiae rad14 strain growth inhibition, hits give high values
# How it was run: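 A mutant yeast strain defective in DNA damage repair is treated with compound; inhibition of its growth is scored against untreated, vehicle-exposed cultures.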
# [17] = at 5.0 µM (retest, dose inferred, filed as 0.5)
# [18] = at 50.0 µM (retest, dose inferred, filed as 5.0)
smiles,measurement,setting,value
CCCCCCCCCCC1CCC(=O)O1 (stereo not drawn),growth inhibition,[1]; at 1.2 µM,-2%
same,growth inhibition,[1]; at 3.7 µM,-2%
same,growth inhibition,[1]; at 11.0 µM,-1%
same,growth inhibition,[1]; at 33.0 µM,4%
same,growth inhibition,[1]; at 100.0 µM,99% (active)
same,growth inhibition,[2]; at 1.2 µM,-2%
same,growth inhibition,[2]; at 3.7 µM,-2%
same,growth inhibition,[2]; at 11.0 µM,-2%
same,growth inhibition,[2]; at 33.0 µM,3%
same,growth inhibition,[2]; at 100.0 µM,98% (active)
same,growth inhibition,[3]; at 1.2 µM,-2%
same,growth inhibition,[3]; at 3.7 µM,3%
same,growth inhibition,[3]; at 11.0 µM,11%
same,growth inhibition,[3]; at 33.0 µM,22%
same,growth inhibition,[3]; at 100.0 µM,38%
same,growth inhibition,[4]; at 1.2 µM,-2%
same,growth inhibition,[4]; at 3.7 µM,-1%
same,growth inhibition,[4]; at 11.0 µM,0%
same,growth inhibition,[4]; at 33.0 µM,8%
same,growth inhibition,[4]; at 100.0 µM,100% (active)
same,growth inhibition,[5]; at 1.2 µM,-1%
same,growth inhibition,[5]; at 3.7 µM,-46%
same,growth inhibition,[5]; [17],-2%
same,growth inhibition,[5]; at 11.0 µM,16%
same,growth inhibition,[5]; at 33.0 µM,12%
same,growth inhibition,[5]; [18],50%
same,growth inhibition,[5]; at 50.0 µM,97.2% (active)
same,growth inhibition,[5]; at 100.0 µM,99% (active)
same,growth inhibition,[6]; at 1.2 µM,-1%
same,growth inhibition,[6]; at 3.7 µM,-2%
same,growth inhibition,[6]; [17],5%
same,growth inhibition,[6]; at 11.0 µM,0%
same,growth inhibition,[6]; at 33.0 µM,8%
same,growth inhibition,[6]; [18],27%
same,growth inhibition,[6]; at 50.0 µM,98.8% (active)
same,growth inhibition,[6]; at 100.0 µM,99% (active)
same,growth inhibition,[7]; [17],6%
same,growth inhibition,[7]; [18],13%
same,growth inhibition,[7]; at 50.0 µM,91.2% (active)
same,growth inhibition,[8]; at 1.2 µM,0%
same,growth inhibition,[8]; at 3.7 µM,1%
same,growth inhibition,[8]; at 11.0 µM,7%
same,growth inhibition,[8]; at 33.0 µM,5%
same,growth inhibition,[8]; at 100.0 µM,98% (active)
same,growth inhibition,[9]; [17],2%
same,growth inhibition,[9]; [18],15%
same,growth inhibition,[9]; at 50.0 µM,97.7% (active)
same,growth inhibition,[10]; at 1.2 µM,-3%
same,growth inhibition,[10]; at 3.7 µM,0%
same,growth inhibition,[10]; [17],3%
same,growth inhibition,[10]; at 11.0 µM,0%
same,growth inhibition,[10]; at 33.0 µM,0%
same,growth inhibition,[10]; [18],9%
same,growth inhibition,[10]; at 50.0 µM,91.3% (active)
same,growth inhibition,[10]; at 100.0 µM,99% (active)
same,growth inhibition,[11]; at 1.2 µM,-1%
same,growth inhibition,[11]; at 3.7 µM,8%
same,growth inhibition,[11]; at 11.0 µM,0%
same,growth inhibition,[11]; at 33.0 µM,4%
same,growth inhibition,[11]; at 100.0 µM,99% (active)
same,growth inhibition,[12]; at 1.2 µM,-2%
same,growth inhibition,[12]; at 3.7 µM,0%
same,growth inhibition,[12]; at 11.0 µM,0%
same,growth inhibition,[12]; at 33.0 µM,10%
same,growth inhibition,[12]; at 100.0 µM,99% (active)
same,growth inhibition,[13]; at 1.2 µM,-1%
same,growth inhibition,[13]; at 3.7 µM,1%
same,growth inhibition,[13]; at 11.0 µM,3%
same,growth inhibition,[13]; at 33.0 µM,20%
same,growth inhibition,[13]; at 100.0 µM,99% (active)
same,growth inhibition,[14]; [17],-3%
same,growth inhibition,[14]; [18],69%
same,growth inhibition,[14]; at 50.0 µM,92.2% (active)
same,growth inhibition,[15]; at 1.2 µM,-1%
same,growth inhibition,[15]; at 3.7 µM,1%
same,growth inhibition,[15]; at 11.0 µM,-1%
same,growth inhibition,[15]; at 33.0 µM,7%
same,growth inhibition,[15]; at 100.0 µM,97% (active)
CN(C)c1ccc(Sc2ccc3nc(N)nc(N)c3c2)cc1,growth inhibition,[1]; at 1.2 µM,9%
same,growth inhibition,[1]; at 3.7 µM,28%
same,growth inhibition,[1]; at 11.0 µM,31%
same,growth inhibition,[1]; at 33.0 µM,27%
same,growth inhibition,[1]; at 100.0 µM,51%
same,growth inhibition,[2]; at 1.2 µM,15%
same,growth inhibition,[2]; at 3.7 µM,12%
same,growth inhibition,[2]; at 11.0 µM,10%
same,growth inhibition,[2]; at 33.0 µM,-7%
same,growth inhibition,[2]; at 100.0 µM,-5%
same,growth inhibition,[3]; at 1.2 µM,15%
same,growth inhibition,[3]; at 3.7 µM,30%
same,growth inhibition,[3]; at 11.0 µM,24%
same,growth inhibition,[3]; at 33.0 µM,30%
same,growth inhibition,[3]; at 100.0 µM,28%
same,growth inhibition,[4]; at 1.2 µM,-5%
same,growth inhibition,[4]; at 3.7 µM,2%
same,growth inhibition,[4]; at 11.0 µM,-4%
same,growth inhibition,[4]; at 33.0 µM,-11%
same,growth inhibition,[4]; at 100.0 µM,7%
same,growth inhibition,[5]; at 1.2 µM,-18%
same,growth inhibition,[5]; at 3.7 µM,7%
same,growth inhibition,[5]; [17],41%
same,growth inhibition,[5]; at 11.0 µM,8%
same,growth inhibition,[5]; at 33.0 µM,5%
same,growth inhibition,[5]; [18],41%
same,growth inhibition,[5]; at 50.0 µM,60%
same,growth inhibition,[5]; at 100.0 µM,40%
same,growth inhibition,[16]; at 1.2 µM,-15%
same,growth inhibition,[16]; at 3.7 µM,-4%
same,growth inhibition,[16]; at 11.0 µM,-9%
same,growth inhibition,[16]; at 33.0 µM,-14%
same,growth inhibition,[16]; at 100.0 µM,5%
same,growth inhibition,[7]; [17],29%
same,growth inhibition,[7]; [18],67%
same,growth inhibition,[7]; at 50.0 µM,60%
same,growth inhibition,[8]; at 1.2 µM,17%
same,growth inhibition,[8]; at 3.7 µM,8%
same,growth inhibition,[8]; at 11.0 µM,17%
same,growth inhibition,[8]; at 33.0 µM,-11%
same,growth inhibition,[8]; at 100.0 µM,18%
same,growth inhibition,[9]; [17],24%
same,growth inhibition,[9]; [18],6%
same,growth inhibition,[9]; at 50.0 µM,25.4%
same,growth inhibition,[10]; at 1.2 µM,-17%
same,growth inhibition,[10]; at 3.7 µM,-11%
same,growth inhibition,[10]; [17],27%
same,growth inhibition,[10]; at 11.0 µM,-20%
same,growth inhibition,[10]; at 33.0 µM,-17%
same,growth inhibition,[10]; [18],43%
same,growth inhibition,[10]; at 50.0 µM,21.9%
same,growth inhibition,[10]; at 100.0 µM,-9%
same,growth inhibition,[12]; at 1.2 µM,-4%
same,growth inhibition,[12]; at 3.7 µM,-8%
same,growth inhibition,[12]; at 11.0 µM,-16%
same,growth inhibition,[12]; at 33.0 µM,-9%
same,growth inhibition,[12]; at 100.0 µM,18%
same,growth inhibition,[13]; at 1.2 µM,14%
same,growth inhibition,[13]; at 3.7 µM,21%
same,growth inhibition,[13]; at 11.0 µM,24%
same,growth inhibition,[13]; at 33.0 µM,17%
same,growth inhibition,[13]; at 100.0 µM,18%
same,growth inhibition,[14]; [17],34%
same,growth inhibition,[14]; [18],34%
same,growth inhibition,[14]; at 50.0 µM,51.8%
